In ChEMBL document CHEMBL4513216, “Probing the Open Global Health Chemical Diversity Library for Multistage-Active Starting Points for Next-Generation Antimalarials” (ACS Infect Dis, 2020) one finds INHIBITION data, which are given here for 53 molecules.

Out of some 69,000 compounds screened, about 8,600 (12%) showed an effect of 50% or more. The sample as a whole holds a higher share of strong results than the screen did.

The test has as its system Plasmodium berghei. Description: Screen against P. berghei liver stage (PbLuc), transformed with Luciferase, at 10uM. Type of test: functional, HepG2. Particulars: tested at 10 uM.
For `Nc1nc(N)c2c(n1)OC1(CCN(C(=O)CC3CCCNC3)CC1)C2` (stereo not drawn), the INHIBITION was 27.1%. The same measure for `NC(=O)C1CN(c2ccc(F)cc2)CCN1` (stereo not drawn): 25.8%.

Take `Cc1cc(C)cc(NS(=O)(=O)c2cc3c(c(C(=O)O)c2)OCCO3)c1`: the INHIBITION worked out at 57.2%. With `Cc1cc(CN(C)C2CCCN(Cc3noc(C4CC4)n3)C2)no1` (stereo not drawn) the figure was 53.8%; with `CC(O)CN1CCC(CNCc2ccccc2F)CC1` (stereo not drawn), -34.365%.

Turning to `CN(C)c1cccc(C(=O)NCC2(O)CCOCC2)c1`, the INHIBITION was 58.3%.

For `CC(c1ccccn1)N(C)Cc1ccc(CCC(C)(C)O)cc1` (stereo not drawn), the INHIBITION was 36.6%. For `CCc1nc(N)nc(N2CCCC3(CCN(C)CC3)CC2)c1C`, the INHIBITION was determined as -56.2%. For the molecule `Cc1nc(C)n(C2CCCN(C(=O)c3ccc(CN(C)C)cc3)C2)n1` (stereo not drawn), the INHIBITION amounted to 5.45%. Consider `C=C(C)Cn1c(=O)nc(N)c2c(-c3ccc(OC)cc3)csc21`, for which the INHIBITION turned out to be 33.2%. In the case of `CN(Cc1cc2n(n1)CCCN(C(=O)N1CCCC1)C2)Cc1nccs1`, the INHIBITION is given as 38.5%. `CCS(=O)(=O)N1CCc2ccc(NC(=O)NCc3ccccc3)cc21`: the INHIBITION was -23.5%.

For `CN(C1CCCN(c2ccccn2)C1)S(C)(=O)=O` (stereo not drawn), the INHIBITION was -2.25%.

`CNc1ncccc1CN1CCN(C)CC(C(=O)N(C)C)C1` (stereo not drawn): the INHIBITION is on record as 0.696%. Turning to `Cc1nccc(CNC(=O)Nc2cc(C(F)(F)F)c[nH]c2=O)n1`, the INHIBITION was 8.38%. Turning to `CC1CN(CCc2ccccn2)CCN1c1ccc2nncn2n1` (stereo not drawn), the INHIBITION was found to be 15.6%. As to `O=S1(=O)c2ccccc2C2(CCN(Cc3cccnc3)C2)N1CC1CC1` (stereo not drawn), the INHIBITION came out at 76.5%. With `CCc1cnc(C)nc1N1CCS(=O)(=O)CC1` the figure was 57.3%; with `N#CCCN1CC(O)CN(C(=O)c2cccc(C(F)(F)F)c2)CC1=O` (stereo not drawn), 57%. For `CC(C)CC(CO)NS(=O)(=O)Cc1ccon1` (stereo not drawn), the INHIBITION is reported as 23.8%. Turning to `Cc1nc(CN2C(=O)CCC23CCN(Cc2cccn2C)CC3)cs1`, the INHIBITION is listed as 29.3%. The same measure for `c1cc(-c2ccc3c(c2)C2(CC3)CCN(c3nncs3)CC2)ccn1`: 15.4%; for `Cc1ccccc1CN1CCN(C(=O)c2cnc(C3CC3)[nH]c2=O)CC1`: 27.5%.

Regarding `CCCn1ncc(-c2ccnc(NC3CCCc4ccccc43)n2)c1C` (stereo not drawn), the INHIBITION was determined as 77.2%.

In the case of `Cc1ccccc1OCC(O)C(=O)N1CCC2(CC1)CN(C)C(=O)O2` (stereo not drawn), the INHIBITION was 39.6%. As to `NC(=O)COc1cccc(C(=O)N2CCCC(n3cccn3)C2)c1` (stereo not drawn), the INHIBITION is on record as 20.1%.

For the molecule `CC(C)CCN1C[C@H]2CCN(C(=O)NC3CCCC3)CC[C@H]2S1(=O)=O`, the INHIBITION worked out at 37.1%.

For `CN(C)C(=O)N1C[C@H]2CC[C@@H](C1)N(Cc1nnc(C3CC3)o1)C2`, the INHIBITION is on record as 28%. As for `Cc1nccn1CC1CCN(C(=O)Cc2ccccc2)CC1`, the INHIBITION is 65.9%. For the molecule `COc1ccccc1OC1(C(=O)O)CCN(c2nccnc2OC)CC1`, the INHIBITION worked out at 3.03%.

Turning to `CC(C)[C@H](N)c1nnc(SCC(=O)Nc2ccc(Br)cc2)o1`, the INHIBITION was determined as 25.3%. Regarding `Cc1cc(CNS(=O)(=O)CCCC#N)ccc1N(C)C`, the INHIBITION is given as 33.1%. As for `CCn1cnnc1CNC(=O)N1CCN(c2nccs2)CC1`, the INHIBITION came to 27.8%. Consider `O=C(CNC(=O)c1ccccc1Cl)Nc1nccs1`, for which the INHIBITION is reported as -9.72%.

As to `COCc1cc(CNc2cnn(CC(F)F)c2)ccc1OC`, the INHIBITION is listed as 38.2%. Turning to `CC(C)c1ccc(NS(=O)(=O)C=c2[nH]c(=O)n3cccc3c2=O)cc1`, the INHIBITION was determined as -26.1%. With `CCCc1ccc2oc(C(=O)N3CCN(CCOC)CC3)c(C)c2c1`, the INHIBITION was -13.1%.

As for `COc1c(CNCCNC(=O)c2cccc(C)c2)c(C)nn1C`, the INHIBITION is 33.8%. The same measure for `COc1ccccc1OC1(C(=O)O)CCN(c2nccnc2C)CC1`: 8.47%; for `CCCc1noc(CN2CCC(N(C)Cc3nnc(C4CC4)o3)C2)n1` (stereo not drawn): -16%. For the molecule `Cc1cc(F)ccc1CN1CCCC(O)(CN2CCCC2)C1` (stereo not drawn), the INHIBITION worked out at 55%.

On to `c1cnc2[nH]c(C3CCCNC3)c(CN3CCCOCC3)c2c1` (stereo not drawn), for which the INHIBITION turned out to be -15.3%. For the molecule `COc1ccc(S(=O)(=O)N2CCC(Cn3ccnc3)CC2)cc1`, the INHIBITION came out at 8.46%. Turning to `CCc1n[nH]c(C2CN(C(=O)CCc3cscn3)CCO2)n1` (stereo not drawn), the INHIBITION worked out at 7.42%. Turning to `Cc1cnn(CCC(=O)NC2CCc3nc(C)cn3C2)c1` (stereo not drawn), the INHIBITION is 5.9%. With `CN(C)CCN1CC[C@@H]2[C@@H]1CCN2C(=O)c1cccc(Cl)c1` the figure was 40.4%. On to `O=C(NCc1ccccn1)c1cc2n(n1)CCNC2`, for which the INHIBITION was -54.5%. Regarding `CCCN1CCC(N2CCC(Cn3cc(C4CC4)nn3)CC2)CC1`, the INHIBITION was determined as 52.2%. As to `Cc1ccc(CN2CCOC3(CCN(C(=O)C4CC=CC4)CC3)C2)cc1`, the INHIBITION is 55.6%. For the molecule `Fc1ccc(C(NCc2nnc(C3CC3)o2)C2CCC2)cc1` (stereo not drawn), the INHIBITION is 23.9%. Consider `c1ccc2c(c1)OCCCC2NCc1nnc2n1CCCCC2` (stereo not drawn), for which the INHIBITION stood at -0.55%. Regarding `NC(=O)C1(CCCc2ccccn2)CCCN(CCO)C1` (stereo not drawn), the INHIBITION is recorded as 30.8%. The same measure for `CCCc1n[nH]c(C2CN(C(=O)c3cncnc3C)CCO2)n1` (stereo not drawn): 36.1%.
